Tau fluor counter: counter-screen for tau fibril formation inhibitors | tau K18 P301L Alexa594 fluorescence, heparin fibrillization | Potency, µM (titrated, usually from 57.7 µM), for the others: top-dose activity change, negative = decrease | actives 0.93% (n = 280,000) | AID 1463; note: nearly all actives have a fitted effect of over 55% in size
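Human tau K18 P301L (15 uM unlabeled, 0.24 uM Alexa 594-labeled) in 100 mM sodium acetate pH 7 with 20 uM heparin, 6 hr at 37 C. ThT 30 uM added, 1 hr ambient; Alexa 594 FP and total fluorescence read at 555/632 nm.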
TRb SRC2 PPI: TRbeta-SRC2 interaction inhibition; TRbeta-SRC2 peptide binding, fluorescence polarization; receptor liganded with 1 µM T3; Potency, µM (highest dose often 106 µM), inactives show top-dose activity change, negative = inhibition, most hits filed as inhibitors; actives 0.065% (n = 280,000); AID 1469;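 note: plate controls were bound peptide for no effect and peptide without receptor for full effect; nearly all actives have a fitted effect of over 50% in size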
Target sequence (P10828 whole entry, looked up): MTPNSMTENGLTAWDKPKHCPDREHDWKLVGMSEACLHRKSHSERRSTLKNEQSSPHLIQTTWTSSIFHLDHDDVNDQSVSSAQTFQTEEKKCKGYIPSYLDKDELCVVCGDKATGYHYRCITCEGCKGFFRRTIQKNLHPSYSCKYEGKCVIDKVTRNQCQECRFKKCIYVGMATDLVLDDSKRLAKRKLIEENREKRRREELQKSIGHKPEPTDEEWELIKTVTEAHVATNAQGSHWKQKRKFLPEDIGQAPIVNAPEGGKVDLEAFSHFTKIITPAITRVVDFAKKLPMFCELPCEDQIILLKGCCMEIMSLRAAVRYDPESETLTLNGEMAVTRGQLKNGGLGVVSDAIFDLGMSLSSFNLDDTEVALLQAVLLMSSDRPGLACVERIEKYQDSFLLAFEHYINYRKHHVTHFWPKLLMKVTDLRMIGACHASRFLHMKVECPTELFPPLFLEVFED
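A fluorescence polarization screen tested compounds at multiple concentrations against complex formation between 0.6 uM TRb ligand-binding domain and 20 nM Texas Red SRC2 peptide, with 1 uM T3 present; readout after 5 hr.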
RGS12 GoLoco inh: RGS12 GoLoco-Gai1 interaction inhibition | Gai1:RGS12 GoLoco peptide FP, rhodamine, 10 min | Potency, µM (series often up to 61.6 µM), for the others: at the highest dose activity, negative = inhibition, hits mostly inhibitors | actives 0.44% (n = 230,000) | AID 880; active = well fitted inhibition curve with a large enough effect, not every such curve was filed as active; inactive = no such curve, though single readings can be large or run the other way; note: nearly all actives have a fitted effect of over 30% in size
TexasRed fluor: alters Texas Red total fluorescence, flagging assay interference; TRb/SRC2 Texas Red total fluorescence interference; Potency, µM (series often up to 106 µM), for the others: at the highest dose fluorescence change, negative = quenching; actives 0.29% (n = 280,000); active = well fitted curve in either direction with a large enough effect; inconclusive = small, poorly fitted or top-dose-only effect
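Flags fluorescent or light-absorbing compounds by total fluorescence, S + 2P, at 555 nm excitation and 632 nm emission. Mixture: 20 nM Texas Red SRC2 peptide, 0.6 uM human TRb LBD, 1 uM T3, 5% DMSO; compound exposure 5 h at ambient temperature.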
Tau fibril FP: tau fibrillization inhibition (FP). actives 0.39% (n = 280,000). P10636. K18 P301L tau heparin fibrillization, Alexa594 FP, 6 h. Potency, µM (highest dose often 57.7 µM), inactives show at the top dose activity, negative = inhibition, most hits filed as inhibitors. AID 1468; note: nearly all actives have a fitted effect of over 55% in size
Target sequence (P10636 561-689 P618L limits assumed): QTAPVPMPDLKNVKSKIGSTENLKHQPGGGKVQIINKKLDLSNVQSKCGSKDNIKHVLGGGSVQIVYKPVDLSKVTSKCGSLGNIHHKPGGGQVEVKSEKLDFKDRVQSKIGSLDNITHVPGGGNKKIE
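Steps: dispense K18 P301L tau (15 uM plus 0.24 uM Alexa 594 tracer, final) in pH 7 sodium acetate; add compound; add heparin (20 uM final); incubate 6 hr, 37 C; add ThT (30 uM final); after 1 hr ambient, read FP.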
Tau ThT inhib: tau fibrillization inhibition (ThT binding) | recombinant tau K18 P301L (four-repeat tau fragment), heparin-induced fibrillization, ThT fluorescence | actives 2.1% (n = 270,000) | Potency, µM (highest dose often 57.4 µM), inactives show at the highest dose activity, negative = inhibition, most hits filed as inhibitors | AID 1460; note: nearly all actives have a fitted effect of over 55% in size
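In this qHTS, human K18 P301L tau is incubated with compound and heparin for 6 hr at 37 C, and Thioflavin T fluorescence then reports fibril load.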
Starred values were filed as active, the others as inactive; ? = inconclusive; nt = no result given; ! = not active in a repeat; [ ] = dose if it differs, or a comment. An excerpt weighted towards active compounds, which were near 3.2% of everything screened. Unless noted, calls come from the whole dose curve; as a rule, active = well fitted curve in the direction sought with a large enough effect; inconclusive = small, poorly fitted or top-dose-only effect, or another doubt; inactive = no such curve, though single readings can be large; an effect the other way counts as inactive or inconclusive. Unless noted, % is set by controls: 0 for no effect and ±100 for the full control effect; potency is the fitted concentration of half-maximal effect.

SMILES	Tau fluor counter	TRb SRC2 PPI	RGS12 GoLoco inh	TexasRed fluor	Tau fibril FP	Tau ThT inhib
COc1ccccc1CNC(=O)C(C)n1c(=O)cc(C(F)(F)F)c2c(C)nn(C)c21 (configuration not stated)	-8%	-11%	nt	-3%	-1%	4%
CCOC(=O)c1c(C)[nH]c(C)c1S(=O)(=O)N1CCC(C(=O)N2CCN(c3cccc(C)c3)C(C)C2)CC1 (configuration not stated)	-6%	-16%	nt	-59%	11%	-5%
N#CCCn1nc(-c2ccc(Br)cc2)cc1Nc1ccccc1NC(=O)C(F)(F)F	20µM*[quencher]	-8%	6%	-1%	15%	?
Cc1ccc(NS(=O)(=O)c2ccc3[nH]c4c(c3c2)CCCC4)c(C)c1	?	5%	nt	?	14%	4%
Cc1cc(C)cc(-n2c(SCC(=O)N3CCCCCC3)nc3c([nH]c4ccccc43)c2=O)c1	-19%	4%	nt	-2%	-9%	-17%
O=c1c2c3c(sc2[nH]c(=S)n1Cc1ccco1)CCC3	-16%	2%	-1%	-4%	-13%	?
CC1CC(C)CN(C(=O)c2ccc3c(c2NCCO)C(=O)c2ccccc2C3=O)C1 (configuration not stated)	?	6%	234%	17%	10%	18µM*
Nc1c(S(=O)(=O)c2cccs2)c2nc3ccccc3nc2n1/N=C/c1cccc(O)c1	3.2µM*[quencher]	4%	0%	-1%	7.9µM*	0%
O=C(Nc1ccccc1)Nc1ncc([N+](=O)[O-])s1	?	1%	4%	-5%	1%	18µM*
CNc1ccc(/C=C/C(=O)c2ccc(C)cc2)cc1[N+](=O)[O-]	-23%	-2%	6%	9%	2%	3.2µM*
CN(C)c1ccc(C(=O)Nc2sc(Nc3ccccc3)nc2C(N)=O)cc1	11µM*[quencher]	-4%	nt	-2%	-1%	1.1µM*
Oc1ccc(/C=N/Nc2cc(N3CCCC3)nc(N3CCCC3)n2)cc1O	16µM*[quencher]	2%	12%	-4%	-13%	25µM*
CCOc1ccc(-n2nc3ccc(NC(=O)c4cccc(F)c4)cc3n2)cc1	-6%	8%	nt	5%	?	?
Cc1ccc2nc(-c3ccc(C)o3)c(Nc3ccc4c(c3)OCCO4)n2c1	?	-15%	nt	0.0013µM*[quencher]	8%	?
CN(C)Cc1ccccc1-c1nc(NCc2cccs2)c2ccccc2n1	nt	nt	4%	nt	nt	nt
COc1ccc(S(=O)(=O)NCCc2sc(-c3ccccc3)nc2C)cc1F	-21%	2%	nt	-1%	?	-6%
Cc1c(Cl)cccc1Nc1ccccc1C(=O)O	?	5%	28µM*!	-1%	7%	?
CCC1C/C(=C\c2cccnc2)C(=O)/C(=C/c2cccnc2)C1 (configuration not stated)	-11%	-11%	3%	0%	?	10µM*
COC(=O)N1CC=CC1(C)C(=O)NCC1CC1 (configuration not stated)	-13%	6%	-2%	-1%	-2%	-18%
CCCC(=O)N1c2ccccc2C(=C2SC(C(=O)OC)=C(C(=O)OC)S2)C(=S)C1(C)C	?	-19%	6%	0%	?	2.2µM*
C[C@@H](CCc1ccc(O)cc1)NCCc1ccc(O)c(O)c1	-16%	-9%	4%	0%	-5%	-20%
Cc1cc(O)ccc1Nc1nc(-c2cccs2)cs1	25µM*[quencher]	-5%	13%	3%	4%	14µM*
CN(C)c1ccc(C(=S)Nc2ccccc2)cc1	-23%	2%	-9%	-1%	1%	?
C[n+]1cccc(/C=N/NC(=O)CC23CC4CC(CC(C4)C2)C3)c1	-4%	-4%	4µM*	-1%	2%	nt
Cn1c[n+](C)cc1/C=N/O	-4%	5%	4µM*	-4%	-9%	-15%
SMILES	Tau fluor counter	TRb SRC2 PPI	RGS12 GoLoco inh	TexasRed fluor	Tau fibril FP	Tau ThT inhib
CSc1cccc(Nc2cc(C(=O)NCCCN(C)c3ccccc3)c3ccccc3n2)c1	2.8µM*[quencher]	2%	nt	-1%	-7%	-7%
CCOc1cccc(CNc2ccc(O)cc2)c1OCc1ccccc1Cl	10µM*[quencher]	2%[11.2 µM]	-27%	1%[11.2 µM]	11µM*	28µM*
CCCCCCCn1ccc(=N)cc1	-9%	-8%	16µM*	-1%	-11%	-4%
O=C1/C(=C/c2cccs2)Sc2ccccc21	-21%	-7%	50%	-4%	-10%	?
COc1ccc(NS(=O)(=O)c2cccc(C(=O)N/N=C/c3cn(-c4ccccc4)nc3-c3ccccc3)c2)cc1	-22%	10%	8%	-2%	?	1%
COc1ccc(NC(=O)c2cc3cccc(OC)c3oc2=Nc2ccc(C(=O)O)cc2)cc1OC	?	4%	7%	-14%	?	14µM*
CCOC(=O)c1c(C)n(-c2ccccc2)c2ccc(OC(=O)c3ccccc3NC(=O)C(C)(C)C)cc12	1%	-7%	nt	-11%	-6%	1%
CC1=C(/C=C/C(C)=C/C=C/C(C)=C\CO)C(C)(C)CCC1	-25%	-1%	-10%	1%	-12%	?
O=C1CN(C(=O)CSc2nc(-c3ccccc3)cs2)c2ccccc2N1	-20%	1%	12%	1%	7%	-6%
O=C(NNc1ccccc1[N+](=O)[O-])Nc1ccc(Cl)c(Cl)c1	16µM*[quencher]	-1%	18%	-3%	?	16µM*
O=C(Nc1cccc(Cl)c1)Nc1cc(S(=O)(=O)N2CCOCC2)ccc1N1CCCC1	14µM*[quencher]	-1%	4%	-3%	-2%	-1%
CCCCCCNC(=O)N[C@@H](C(=O)NCCC[C@H]1CN2C(=NC[C@@H]2Cc2ccccc2)N1CCc1cccc(OC)c1)C(C)C	2%	0%	14µM*	0%	1%	?
COc1ccc(C(=O)c2no[n+]([O-])c2C(=O)c2ccc(OC)cc2)cc1	-28%	4%	-8%	-3%	?	18µM*
NC(=O)[C@@H]1CCCNc2c(I)cc([N+](=O)[O-])cc2C(=O)N[C@@H](CCCN=C(N)N)C(=O)N[C@@H](CCCN=C(N)N)C(=O)N1	?	-3%	0%	-2%	-11%	28µM*
N#CC1=C(S)N(c2ccccc2)C(c2ccc(-c3cccc(Cl)c3)o2)NC1=O (configuration not stated)	-28%	0%	15%	1%	?	22µM*
CC[C@@H](C(=O)[C@@H](C)[C@@H](O)[C@H](C)CCc1ccc(C)c(O)c1C(=O)O)C1O[C@](CC)(C2CC[C@](O)(CC)[C@H](C)O2)C[C@@H]1C (some centres not stated)	nt	9%	nt	2%	nt	nt
O=C(/C=C/c1ccc2c(c1)OCCCO2)c1ccc2ccccc2c1O	?	4%	17%	-2%	0%	3.2µM*

Screens: PubChem, National Center for Advancing Translational Sciences (NCATS)
